PubChem BioAssay (EPA / NIEHS)
The source made the active and inactive calls. Rule for the calls: active = hit-call score of the fitted dose curve at least 0.9, where 1 is the maximum; inactive = score below 0.9.

Legend:
Details in all cases: mRNA level, 48 h; actives raise or lower the signal
[1] = read-out: Interleukin 6 (IL6), IL6 (gene 3569); test: LTEA_HepaRG_IL6: Life Technologies and Expression Analysis (LTEA) Assay for Interleukin 6 (IL6) using HepaRG (AID 2283509)
In short: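 Differentiated human HepaRG cells, plated 48 h then switched to serum-free induction medium, were exposed in duplicate for 48 h to eight half-log concentrations up to 100 uM in 0.5% DMSO. IL6 mRNA measured by qRT-PCR, normalized to ACTB/GAPDH/POLR2A.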

[2] = read-out: Interleukin 6 Receptor (IL6R), IL6R (gene 3570); test: LTEA_HepaRG_IL6R: Life Technologies and Expression Analysis (LTEA) Assay for Interleukin 6 Receptor (IL6R) using HepaRG (AID 2283510)
In short: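 Readout is IL6R transcript level by TaqMan qRT-PCR, normalized to three housekeeping genes and fitted bidirectionally against 0.5% DMSO controls. Human HepaRG cells received chemicals for 48 h in serum-free induction medium, highest concentration 100 uM.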

[3] = read-out: Potassium channel subfamily K member 1 (KCNK1), KCNK1 (gene 3775); test: LTEA_HepaRG_KCNK1: Life Technologies and Expression Analysis (LTEA) Assay for Potassium channel subfamily K member 1 (KCNK1) using HepaRG (AID 2283511)
In short: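 Differentiated human HepaRG cells in serum-free induction medium were exposed in duplicate for 48 h to 8 half-log concentrations up to 100 uM in 0.5% DMSO. KCNK1 mRNA was measured by TaqMan qRT-PCR, normalized to ACTB, GAPDH and POLR2A, and fitted bidirectionally versus DMSO.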

[4] = read-out: Keratin 19 (KRT19), KRT19 (gene 3880); test: LTEA_HepaRG_KRT19: Life Technologies and Expression Analysis (LTEA) Assay for Keratin 19 (KRT19) using HepaRG (AID 2283512)
In short: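 Gene-expression endpoint in the human liver line HepaRG after 48 h exposure to up to 100 uM test chemical with 0.5% DMSO vehicle; KRT19 mRNA by qRT-PCR, analyzed bidirectionally versus DMSO.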

[5] = read-out: JUN Transcription Factor, JUN (gene 3725); test: LTEA_HepaRG_JUN: Life Technologies and Expression Analysis (LTEA) Assay for JUN Transcription Factor using HepaRG (AID 2283513)
In short: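 Cells plated 48 h, medium switched to serum-free induction medium, then dosed 48 h (100 uM top, half-log dilutions, 0.5% DMSO). RNA isolated; JUN measured by qRT-PCR against three housekeeping genes; gain or loss fitted relative to DMSO.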

[6] = read-out: Lipase C (LIPC), LIPC (gene 3990); test: LTEA_HepaRG_LIPC: Life Technologies and Expression Analysis (LTEA) Assay for Lipase C (LIPC) using HepaRG (AID 2283514)
In short: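 Differentiated human HepaRG cells in serum-free induction medium were exposed in duplicate for 48 h to eight concentrations (top 100 uM, half-log steps, 0.5% DMSO). LIPC mRNA was quantified by TaqMan qRT-PCR, normalized to ACTB, GAPDH and POLR2A, with bidirectional fitting versus DMSO.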

[7] = read-out: Lipoprotein lipase (LPL), LPL (gene 4023); test: LTEA_HepaRG_LPL: Life Technologies and Expression Analysis (LTEA) Assay for Lipoprotein lipase (LPL) using HepaRG (AID 2283515)
In short: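 Differentiated human HepaRG cells in serum-free induction medium were exposed in duplicate for 48 h to eight half-log concentrations (top 100 uM) in 0.5% DMSO. LPL mRNA was quantified by TaqMan qRT-PCR, normalized to ACTB, GAPDH and POLR2A.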

[8] = read-out: MicroRNA 122 (MIR122), gene 406906; test: LTEA_HepaRG_MIR122: Life Technologies and Expression Analysis (LTEA) Assay for MicroRNA 122 (MIR122) using HepaRG (AID 2283516); note: the transcript read is the microRNA miR-122
In short: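 HepaRG plated 48 h, switched to serum-free induction medium, then treated in duplicate for 48 h (100 uM top, half-log steps, 0.5% DMSO vehicle). RNA isolated, qRT-PCR performed, concentration-response fitted both directions relative to DMSO.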

[9] = read-out: matrix metalloproteinase-10 (MMP10), MMP10 (gene 4319); test: LTEA_HepaRG_MMP10: Life Technologies and Expression Analysis (LTEA) Assay for matrix metalloproteinase-10 (MMP10) using HepaRG (AID 2283517)
In short: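 HepaRG, collagen I, ~100,000 cells/well; serum-free induction medium; 48 h exposure, duplicate, 8-pt half-log to 100 uM, 0.5% DMSO. Readout: TaqMan qRT-PCR, normalized to ACTB/GAPDH/POLR2A; bidirectional fit vs DMSO.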

MYC, MYC (gene 4609) = test: LTEA_HepaRG_MYC: Life Technologies and Expression Analysis (LTEA) Assay for MYC using HepaRG (AID 2283518)
In short: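 Cells are thawed, plated and cultured 48 h, then treated for 48 h with test chemicals (eight half-log concentrations from 100 uM, 0.5% DMSO vehicle). RNA is isolated and MYC expression quantified by qRT-PCR against three housekeeping genes.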

[10] = read-out: matrix metalloproteinase-3 (MMP3), MMP3 (gene 4314); test: LTEA_HepaRG_MMP3: Life Technologies and Expression Analysis (LTEA) Assay for matrix metalloproteinase-3 (MMP3) using HepaRG (AID 2283519)
In short: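 Differentiated human HepaRG cells, plated 48 h on collagen I, were exposed in duplicate for 48 h in serum-free induction medium to eight half-log concentrations up to 100 uM in 0.5% DMSO. MMP3 mRNA was quantified by TaqMan qRT-PCR, normalised to ACTB, GAPDH and POLR2A.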

[11] = read-out: Paternally Expressed 10 (PEG10), PEG10 (gene 23089); test: LTEA_HepaRG_PEG10: Life Technologies and Expression Analysis (LTEA) Assay for Paternally Expressed 10 (PEG10) using HepaRG (AID 2283520)
In short: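 HepaRG, 48 h post-plating → serum-free induction medium → 48 h chemical exposure (duplicate, 8-pt, max 100 uM, half-log, 0.5% DMSO) → lysis in RLT → TaqMan qRT-PCR for PEG10, ACTB/GAPDH/POLR2A normalisation.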

[12] = read-out: Nuclear factor NF-kappa-B p105 subunit (Homo sapiens) (UniProt P19838); test: LTEA_HepaRG_NFKB1: Life Technologies and Expression Analysis (LTEA) Assay for Nuclear Factor Kappa B Subunit 1 (NFKB1) using HepaRG (AID 2283521);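 note: TaqMan qRT-PCR transcript normalised to ACTB GAPDH and POLR2A housekeeping genes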
In short: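 Human HepaRG cells receive eight half-log concentrations, highest 100 uM, for 48 h. NFKB1 expression is then quantified by qRT-PCR and analysed for up- or down-regulation relative to 0.5% DMSO vehicle.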

[13] = read-out: Protein phosphatase 2A (PPP2R4), PTPA (gene 5524); test: LTEA_HepaRG_PPP2R4: Life Technologies and Expression Analysis (LTEA) Assay for Protein phosphatase 2A (PPP2R4) using HepaRG (AID 2283522)
In short: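 Readout is PPP2R4 transcript level by microfluidic qRT-PCR after 48 h chemical treatment of human HepaRG liver cells. Concentrations spanned 100 uM downward in half-log steps; gain or loss of signal was fitted relative to DMSO.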

[14] = read-out: Phosphatase and tensin (PTEN), PTEN (gene 5728); test: LTEA_HepaRG_PTEN: Life Technologies and Expression Analysis (LTEA) Assay for Phosphatase and tensin (PTEN) using HepaRG (AID 2283523)
In short: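 Differentiated human HepaRG cells, plated 48 h then switched to serum-free induction medium, were exposed in duplicate for 48 h to eight half-log concentrations up to 100 uM in 0.5% DMSO. PTEN mRNA measured by TaqMan qRT-PCR, normalized to ACTB/GAPDH/POLR2A, bidirectional fit versus DMSO.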

[15] = read-out: Pyruvate Dehydrogenase Kinase 4 (PDK4), PDK4 (gene 5166); test: LTEA_HepaRG_PDK4: Life Technologies and Expression Analysis (LTEA) Assay for Pyruvate Dehydrogenase Kinase 4 (PDK4) using HepaRG (AID 2283525)
In short: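 Differentiated human HepaRG cells, pre-cultured 48 h, were exposed in duplicate for 48 h in serum-free induction medium to eight half-log concentrations up to 100 uM in 0.5% DMSO. PDK4 mRNA was quantified by qRT-PCR, normalized to ACTB, GAPDH and POLR2A, bidirectional fitting versus DMSO.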

[16] = read-out: NAD(P)H dehydrogenase [quinone] 1 (NQO1), NQO1 (gene 1728); test: LTEA_HepaRG_NQO1: Life Technologies and Expression Analysis (LTEA) Assay for NAD(P)H dehydrogenase [quinone] 1 (NQO1) using HepaRG (AID 2283526)
In short: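 HepaRG, 48 h post-plating → serum-free induction medium → test chemical 48 h (duplicate, 100 uM top, half-log x8, 0.5% DMSO) → RNA isolation → qRT-PCR, ACTB/GAPDH/POLR2A normalization; bidirectional curve fit vs DMSO baseline.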

[17] = read-out: Nuclear factor erythroid 2-related factor 2 (Homo sapiens) (UniProt Q16236); test: LTEA_HepaRG_NFE2L2: Life Technologies and Expression Analysis (LTEA) Assay for Nuclear factor erythroid 2-related factor 2 (NFE2L2) Transcription Factor using HepaRG (AID 2283527);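 note: TaqMan qRT-PCR transcript level normalised to ACTB GAPDH and POLR2A housekeeping genes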
In short: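 Differentiated human HepaRG cells in serum-free induction medium were exposed for 48 h to eight concentrations (top 100 uM, half-log dilutions, 0.5% DMSO), in duplicate. NFE2L2 mRNA was quantified by TaqMan qRT-PCR, normalized to ACTB, GAPDH and POLR2A, with bidirectional fitting versus DMSO.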

[18] = read-out: succinate dehydrogenase complex iron sulfur subunit B (SDHB), SDHB (gene 6390); test: LTEA_HepaRG_SDHB: Life Technologies and Expression Analysis (LTEA) Assay for succinate dehydrogenase complex iron sulfur subunit B (SDHB) using HepaRG (AID 2283528)
In short: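 A human HepaRG culture in serum-free induction medium received test chemicals for 48 h over an eight-point range capped at 100 uM. SDHB expression change was quantified by qRT-PCR.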

[19] = read-out: solute carrier (SLC22A1), SLC22A1 (gene 6580); test: LTEA_HepaRG_SLC22A1: Life Technologies and Expression Analysis (LTEA) Assay for solute carrier (SLC22A1) using HepaRG (AID 2283524)
In short: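 Human HepaRG cells were plated 48 h, switched to serum-free induction medium, then exposed in duplicate for 48 h to 8-point half-log series from 100 uM in 0.5% DMSO. SLC22A1 mRNA measured by qRT-PCR, normalized to ACTB/GAPDH/POLR2A, fitted bidirectionally versus DMSO.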

Measured: outcome

Sequence of Nuclear factor NF-kappa-B p105 subunit (Homo sapiens) (P19838 whole entry, looked up): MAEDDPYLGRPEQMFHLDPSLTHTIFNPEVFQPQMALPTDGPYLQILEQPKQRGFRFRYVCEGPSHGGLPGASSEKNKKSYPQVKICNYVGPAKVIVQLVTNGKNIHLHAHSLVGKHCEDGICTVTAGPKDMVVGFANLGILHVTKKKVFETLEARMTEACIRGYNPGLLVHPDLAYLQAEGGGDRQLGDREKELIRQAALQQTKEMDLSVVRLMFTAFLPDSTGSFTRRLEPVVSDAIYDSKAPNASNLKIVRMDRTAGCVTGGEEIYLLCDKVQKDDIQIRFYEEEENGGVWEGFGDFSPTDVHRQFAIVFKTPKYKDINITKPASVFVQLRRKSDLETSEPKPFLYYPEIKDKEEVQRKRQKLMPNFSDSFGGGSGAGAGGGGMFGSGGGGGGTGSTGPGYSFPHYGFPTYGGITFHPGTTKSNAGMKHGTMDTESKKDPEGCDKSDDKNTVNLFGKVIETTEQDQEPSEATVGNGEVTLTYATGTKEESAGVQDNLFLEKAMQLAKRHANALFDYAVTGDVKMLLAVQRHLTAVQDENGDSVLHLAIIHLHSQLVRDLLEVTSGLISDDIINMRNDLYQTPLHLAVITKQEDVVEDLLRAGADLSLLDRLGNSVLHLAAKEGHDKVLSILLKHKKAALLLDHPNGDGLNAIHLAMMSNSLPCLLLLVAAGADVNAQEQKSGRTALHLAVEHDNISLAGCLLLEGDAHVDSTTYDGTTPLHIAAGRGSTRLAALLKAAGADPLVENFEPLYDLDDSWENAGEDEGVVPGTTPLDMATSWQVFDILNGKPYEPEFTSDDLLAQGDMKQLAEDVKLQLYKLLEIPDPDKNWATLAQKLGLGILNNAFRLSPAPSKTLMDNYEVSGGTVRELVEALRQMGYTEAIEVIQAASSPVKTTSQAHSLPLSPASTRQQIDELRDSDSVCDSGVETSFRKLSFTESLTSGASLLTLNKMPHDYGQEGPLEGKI
Sequence of Nuclear factor erythroid 2-related factor 2 (Homo sapiens) (Q16236 whole entry, looked up): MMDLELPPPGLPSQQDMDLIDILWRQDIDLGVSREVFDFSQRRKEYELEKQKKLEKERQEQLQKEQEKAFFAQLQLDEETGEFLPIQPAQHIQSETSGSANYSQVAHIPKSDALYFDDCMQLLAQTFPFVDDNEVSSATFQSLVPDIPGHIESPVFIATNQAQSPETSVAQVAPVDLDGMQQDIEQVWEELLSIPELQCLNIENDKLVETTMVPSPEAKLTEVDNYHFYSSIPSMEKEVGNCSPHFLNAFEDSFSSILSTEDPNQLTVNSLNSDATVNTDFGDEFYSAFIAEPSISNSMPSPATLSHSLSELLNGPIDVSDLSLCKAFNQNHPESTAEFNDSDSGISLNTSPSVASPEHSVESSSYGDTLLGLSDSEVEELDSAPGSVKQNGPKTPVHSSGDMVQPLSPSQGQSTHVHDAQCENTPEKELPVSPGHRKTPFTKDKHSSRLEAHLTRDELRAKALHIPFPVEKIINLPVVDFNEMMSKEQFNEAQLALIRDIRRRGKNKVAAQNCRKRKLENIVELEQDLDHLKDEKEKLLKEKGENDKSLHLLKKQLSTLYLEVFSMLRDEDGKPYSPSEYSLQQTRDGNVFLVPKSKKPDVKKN

CC(C)CCCCCCOC(=O)CCCCC(=O)OCCCCCCC(C)C
inactive: [1] | [2] | [3] | [4] | [5] | [6] | [7] | [8] | [9] | MYC, MYC (gene 4609) | [10] | [11] | [12] | [13] | [14] | [15] | [16] | [17] | [18]

CCCCCCCCCCCCCCCS(=O)(=O)Oc1ccccc1
inactive: [1] | [2] | [3] | [4] | [5] | [6] | [7] | [8] | [9] | MYC, MYC (gene 4609) | [10] | [11] | [12] | [13] | [14] | [15] | [16] | [17] | [18]

CC(O)CO (stereo not drawn)
inactive: [1] | [2] | [3] | [4] | [5] | [6] | [7] | [8] | [9] | MYC, MYC (gene 4609) | [10] | [11] | [12] | [13] | [14] | [19] | [15] | [16] | [17] | [18]
